According to the supplement of paper PMC9694430:

What was measured:
Assay in all cases: thermal shift delta Tm vs DMSO control; higher = stronger stabilization (binding)
Conditions in all cases: 12.5 µM; protein concentration 2 µM
[1] = system: LOC_OS01G57100-cb003
Outline: (§1)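 Heating from 25°C to 95°C at 0.05°C/s, fluorescence was recorded for 19.5 μl wells of 2 μM E. coli-expressed, purified rice kinase domain in 100 mM potassium phosphate pH 7.5, 150 mM NaCl, 10% glycerol and 5 × SYPRO Orange with compound in DMSO. Boltzmann fits gave melting temperatures for this differential scanning fluorimetry assay. The shift reported is the mean of three replicates against the DMSO-only protein.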

[2] = system: LOC_OS01G60330-cb001
Outline: as §1

[3] = system: LOC_OS01G60700-cb002
Outline: as §1

[4] = system: LOC_OS01G63280-cb003
Outline: as §1

[5] = system: LOC_OS01G67340-cb003
Outline: as §1

[6] = system: LOC_OS01G70970-cb002
Outline: as §1

[7] = system: LOC_OS02G07810-cb001
Outline: as §1

[8] = system: LOC_OS02G08530-cb003
Outline: as §1

[9] = system: LOC_OS02G14120-cb001
Outline: as §1

[10] = system: LOC_OS02G17970-cb001
Outline: as §1

[11] = system: LOC_OS02G45750-cb003
Outline: as §1

[12] = system: LOC_OS02G54510-cb004
Outline: as §1

[13] = system: LOC_OS03G04050-cb001
Outline: as §1

[14] = system: LOC_OS03G12390-cb001
Outline: as §1

[15] = system: LOC_OS03G27990-cb004
Outline: as §1

[16] = system: LOC_OS03G50450-cb001
Outline: as §1

[17] = system: LOC_OS03G50810-cb003
Outline: as §1

[18] = system: LOC_OS04G35114-cb001
Outline: as §1

[19] = system: T1, LOC_OS04G38480-cb003
T1 sequence (whole entry): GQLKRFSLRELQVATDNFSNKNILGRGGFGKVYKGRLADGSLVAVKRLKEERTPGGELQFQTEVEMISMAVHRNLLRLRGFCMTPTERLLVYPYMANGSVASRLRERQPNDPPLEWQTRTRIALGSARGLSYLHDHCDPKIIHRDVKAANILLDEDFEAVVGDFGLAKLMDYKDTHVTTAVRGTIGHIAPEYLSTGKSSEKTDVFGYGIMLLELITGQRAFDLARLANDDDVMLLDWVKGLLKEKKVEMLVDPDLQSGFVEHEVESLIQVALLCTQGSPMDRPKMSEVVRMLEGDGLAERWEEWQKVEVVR
Outline: as §1

[20] = system: T2, LOC_OS04G41100-cb001
T2 sequence (whole entry): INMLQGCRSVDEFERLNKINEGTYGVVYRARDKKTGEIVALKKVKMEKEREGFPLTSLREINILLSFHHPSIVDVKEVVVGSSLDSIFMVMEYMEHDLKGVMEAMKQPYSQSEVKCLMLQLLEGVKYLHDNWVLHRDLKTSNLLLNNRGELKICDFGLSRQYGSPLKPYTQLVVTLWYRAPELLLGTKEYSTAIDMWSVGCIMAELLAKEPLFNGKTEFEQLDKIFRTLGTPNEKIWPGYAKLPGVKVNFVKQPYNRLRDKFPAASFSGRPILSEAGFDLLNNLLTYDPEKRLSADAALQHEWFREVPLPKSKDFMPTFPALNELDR
Outline: as §1
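Further: purified Escherichia coli-expressed rice kinase domain construct.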

SMILES	thermal shift delta Tm [1] [°C]	thermal shift delta Tm [2] [°C]	thermal shift delta Tm [3] [°C]	thermal shift delta Tm [4] [°C]	thermal shift delta Tm [5] [°C]	thermal shift delta Tm [6] [°C]	thermal shift delta Tm [7] [°C]	thermal shift delta Tm [8] [°C]	thermal shift delta Tm [9] [°C]	thermal shift delta Tm [10] [°C]	thermal shift delta Tm [11] [°C]	thermal shift delta Tm [12] [°C]	thermal shift delta Tm [13] [°C]	thermal shift delta Tm [14] [°C]	thermal shift delta Tm [15] [°C]	thermal shift delta Tm [16] [°C]	thermal shift delta Tm [17] [°C]	thermal shift delta Tm [18] [°C]	thermal shift delta Tm [19] [°C]	thermal shift delta Tm [20] [°C]
N[C@@H]1CCCN(c2c(/C=C3\SC(=O)NC3=O)cccc2-c2ccccc2)C1	0.49	-0.07	0.8	-0.31	-0.25	0.19	0.55	0.62	-0.31	-0.03	0.09	-0.11	0.23	-0.15	0.47	0.53	0.13	0.97	0.39	0.61
CCn1c(-c2nonc2N)nc2cnc(Oc3cccc(NC(=O)c4ccc(OCCN5CCOCC5)cc4)c3)cc21	0.1	1.01	1.61	0.37	1.07	0.14	0.95	1.19	-0.13	1.79	-0.36	0.27	0.38	0.99	0.4	-0.03	0.42	0.1	2.03	0.94
O=S(=O)(c1cccc2c(I)cccc12)N1CCCNCC1	0.91	-0.01	0	0.2	0	0.35	0.33	0.35	0.9	0.24	0.53	-0.05	0.42	0.16	0.1	0.19	0.19	0.11	2.17	0.44
O=C1NC(=O)C(=Cc2ccc(-c3ccc(F)cc3)o2)S1 (stereo in doubt)	3.43	0.21	0.92	0.52	1.18	0.36	1.67	1.15	0.34	1.28	0.93	0.18	0.6	0.59	0.53	0.23	0.29	1.05	0.83	0.69
Cc1cc(CN2CCN(c3c(Br)cnc4nc(-c5ccc(N6CCN(C)CC6)cc5)[nH]c34)CC2)no1	0.54	3.22	0.17	0.23	1.36	1.3	0.7	0.33	4.66	0.14	11.1	0.56	0.42	2.08	1.47	4.97	4	3.09	2.28	0.48
Cn1cnc2c(F)c(Nc3ccc(Br)cc3F)c(C(=O)NOCCO)cc21	0.75	0.73	1.26	0.46	0.06	0.46	1.12	0.93	-0.02	1.34	0.6	0.05	0.71	0.19	0.4	0.43	0.44	0	1.48	0.46
CN(C)S(=O)(=O)c1ccc2c(c1)/C(=C/c1cc3c([nH]1)CCCC3)C(=O)N2	6.51	10.9	1.5	7.86	11.3	5.65	1.5	5.64	13	1.69	0	1.15	0.65	0.26	0.61	0.97	0	0	6.35	0.43
CCCCCCCCCCCCCCCCn1cc[n+](Cc2ccccc2)c1C	-6.09	0.5	-2.72	-7.84	-1.74	-4.15	-4.78	-0.96	-1.51	-2.91	-1.15	-1.83	-4.41	-3.77	0.11	-1.25	-4.07	-2.5	-5.2	-1.35
Cn1ncc(Cl)c1-c1cc(C(=O)N[C@H](CN)Cc2ccc(F)c(F)c2)oc1Cl	1.78	0.8	1.33	0.28	0.45	0.03	0.82	0.49	0.41	1.67	1.04	-0.14	0.46	1.31	0.14	0.74	0.51	0.52	1.58	0.63
Cc1ccc(S(=O)(=O)/C=C/C#N)cc1	3.66	-1.26	-1.01	-3.09	-0.5	-2.73	0.83	1.24	-1.26	0.99	-0.28	1.4	0.67	-0.03	-0.15	0.08	-1.25	0.08	0.47	-0.67
C1=N/C2=N/c3ccc(OCCN4CCCC4)c(c3)COC/C=C/COCc3cccc(c3)C(=C1)N2 [Pacritinib (SB1518)]	1.85	6.01	0.7	2.88	1.79	2.62	0.11	4.85	11.4	0.42	8.5	3.05	0.14	4.32	4.35	3.76	7.67	10.9	3.66	5.39
O=c1c(-c2ccc(O)cc2)coc2cc(O)cc(O)c12 [Genistein]	-0.59	0.72	1.28	0.16	-0.02	0.33	0.97	1.28	-1.28	1.58	-0.47	-0.37	-0.01	1.8	0.92	0.14	0.36	-1.3	-1.76	-0.75
C=C(C)[C@@H]1CC[C@]2(C)CC[C@]3(C)[C@H](CC[C@@H]4[C@@]5(C)CC[C@H](O)C(C)(C)[C@@H]5CC[C@]43C)[C@@H]12 [Lupeol]	0.67	-0.59	0.65	0.13	0.51	-0.32	1	0.21	-0.18	-0.66	1.07	0.49	0.67	0.01	0.18	0.36	0.4	1.24	3.02	0.47
COc1cc(OC)cc(-c2cc3cnc(N)nc3nc2NC(=O)NC(C)(C)C)c1	1.18	0.3	0.16	0.24	-0.11	0.35	-0.88	0.52	0.72	-0.49	0.88	0.19	0.34	0.31	0.16	0.18	0.24	0	0.52	0.39
O=c1nc(N2CCOCC2)oc2c(-c3cccc4c3sc3ccccc34)cccc12	1.63	-0.13	-0.9	-1.32	-1.09	-0.38	-1.31	0.23	0.11	-0.76	0.04	-0.35	-0.14	-0.44	-0.35	0.04	-0.24	-0.68	0.64	0.24
Nc1cccc(S(=O)(=O)N2CCCN(S(=O)(=O)c3ccc4c(c3)OCCO4)CC2)c1	0.46	0.53	0.59	-0.02	0.27	0.17	0.54	0.32	0.21	0.7	0.54	0.12	0.38	0.13	0.13	0.24	0.28	0.8	1.86	0.33
Cc1ccc([N+](=O)[O-])cc1S(=O)(=O)N(C)/N=C/c1cnc2ccc(Br)cn12	3.41	-0.03	1.24	1.7	3.58	4.2	0.51	6.04	9.06	1.2	1.33	0.35	0.72	0.02	0.5	0.64	0.47	1.17	3.16	1.09
CCN(C)S(=O)(=O)Nc1ccc(F)c(C(=O)c2c[nH]c3ncc(-c4cnc(C5CC5)nc4)cc23)c1F	1.23	1.8	0.8	7.4	0.55	0.37	0.74	0.59	-0.46	0.71	3.15	0.87	0.3	0.5	0.47	0.08	0.44	2.53	0.81	0.37
Cc1cnc(Nc2ccc(N3CCN(C)CC3)cc2)nc1Nc1cccc(S(=O)(=O)NC(C)(C)C)c1	2.09	2.84	1.28	0.46	1.05	3.63	0.9	3.06	8.37	1.17	2.16	1.6	0.74	3.11	1.77	2.4	3.61	3.61	2.7	0.79
O=C(O)c1ccc(Nc2ncc3c(n2)-c2ccc(Cl)cc2C(c2c(F)cccc2F)=NC3)cc1	0.51	0.82	0.64	-0.31	-0.46	0.46	0.3	0.39	0.88	0.07	0.27	1.01	0.54	-0.49	0.21	0.06	0.12	0.54	0.01	0.55
C[C@@H](Nc1cc(F)cc(F)c1)c1cc(C(=O)N(C)C)cc2c(=O)cc(N3CCOCC3)oc12	0.51	1.18	1.09	0.24	0.36	0.08	0.6	0.37	0.3	0.78	-0.34	-0.01	0.03	0	0.1	-0.15	0.15	0.51	1.21	0.16
O=C(Nc1cccnc1)c1cc(-c2ccnc(F)c2)ccc1OCc1ccccc1	0.33	0.69	0.86	-0.26	0.85	0.12	0.46	2.26	0.34	0.6	1.01	0.22	0.77	4.48	0.39	0.36	0.76	0.97	1.76	0.25
CCc1ccc(/C=C2/SC(=S)NC2=O)cc1	3.2	1.11	2.87	0.27	0.34	1.39	1.4	1.74	1.62	1.54	-0.48	0.83	1.24	1.18	0.83	0.26	0.48	1.2	1.19	0.36
C=C[C@@](C)(/C=C/c1ccc(O)cc1)CCC=C(C)C [Bakuchiol]	-0.4	0.36	0.05	0.51	-0.02	0.49	-0.84	0.6	0.29	0.27	-0.82	-0.05	0.71	-0.13	0.37	0.04	0.28	0.46	0.81	0.44
CS(=O)(=O)N1CCc2c(-c3cnc(N)nc3)nc(N3CCOCC3)nc21	1.64	1.56	0.95	0.4	1.13	0.73	1.06	1.51	1.15	0.81	1.16	0.52	0.13	0.72	0.23	0.77	0.53	0.89	1.31	0.14
